# Test results as given in the supplement of paper PMC11417369.
# ± gives the standard deviation of the averaged measurements. In all, about 25,000 sequences were measured (“ln(normalized median fluorescence intensity)”: median about 10, highest 2% from about 12 on). The entries come from a sample that favours the highest values as a whole.
# Test system: PfAP2-G AP2 domain (GST-tagged)
# Experiment: gcPBM binding intensity (ln(normalized median fluorescence intensity)); higher = stronger DNA binding
# Method in brief: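 Binding intensity is defined as the maximum Masliner-normalised natural-log median intensity across replicate spots for either probe orientation. It was measured on an Agilent 4 × 180k array of primer-extended double-stranded 36-bp intergenic genomic probes and negative controls, to which GST-tagged P. falciparum DNA-binding domains made in E. coli were applied for 1 h in 1× PBS with 1% milk, 0.2 mg/ml BSA, 0.5% salmon testes DNA and 0.03% Triton X-100. Detection was by Alexa488 anti-GST antibody and scanning at 488 nm.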
row,Sequence,gcPBM binding intensity (ln)
1,TATTTATAAATTTACACACACACATGTGAACATAAA [CACACA_site1909],10.2 ± 0.14
2,AATATAAATAAAAACACACACACACCCATATATATA [CACACA_site2267],10.1 ± 0.32
3,TCAGAGTGAAGTTATACACACATGGTTTTTTTTTTT [CACACA_site2116],9.875 ± 0.021
4,TATATATGTATCAAGTGTACAGTTTTAAAAAAAAAA [XGTACX_site6011],11.4 ± 0.87
5,TATATATCCATGTGTACACACAAAAAAAAATAAAGT [CACACA_site7107],11.7 ± 0.93
6,TGGTGATATACGAAATGTACGCAAATCACAAAATAA [XGTACX_site8836],11.5 ± 0.98
7,TGCTGTATATTTTTCTGTACACATTTATATATTCCA [XGTACX_site6244],11.6 ± 0.87
8,TAATGTAATACATATTGTACACATACATATATATTT [XGTACX_site7531],11.2 ± 0.71
9,ATAAAAGATATTTTTACACACTTTTGATGAGATCGT [CACACA_site3053],10.08 ± 0.057
10,TTTTTTATTTTTTGTTATATTTATAATAATTTATGA [XGTACX_negctrl_site260],9.58 ± 0.071
11,AACAATGTTGTACATACACACACACTAATAAAAAAT [CACACA_site8758],11.4 ± 0.95
12,AATTTATTTTTTTAATGTACATATGGTATAAATATA [XGTACX_site8012],11.3 ± 0.79
13,TATAAATATATTTATACACACATTAGTGTATACATG [CACACA_site7397],10.2 ± 0.11
14,CATACACCCATACATACACACATACATATATATATA [CACACA_site8591],10.2 ± 0.11
15,TTGTATATATATGGAAAAATATATATATATATATAT [GTGCAC_negctrl_site591],10.3 ± 0.83
16,CACAAACAAAAACACACACACACACCGACAAAAATG [CACACA_site5362],10.5 ± 0.38
17,TGAAAATAGTTAATTTGTACACAAAAATTAAGAAAA [XGTACX_site5794],11.2 ± 0.8
18,ATATATATATATGTGTGTACTTATTTATTTATTTGT [XGTACX_site549],11.5 ± 1
19,CTACACACTTATAAATGTACAGGATTTAAGTATATG [XGTACX_site8245],10.9 ± 0.49
20,TATATTAATAATAAGTGTACATATATATATATTTTT [XGTACX_site288],11.3 ± 0.81
21,AATACAATAAAAAAAAGTACACATGTATAAAAAATT [XGTACX_site8270],11.6 ± 0.8
22,TTTTATGAAAAATGGCTTATCTGTAAAGAAGTGGAG [CACACA_negctrl_site1586],10.3 ± 0.36
23,ATATATTAAAACCTAGTGCATTTGTACATATTTCAA,11 ± 0.52

row,Sequence,gcPBM binding intensity (ln)
1,ATGACGTAGTGGTGTACACACATGGTACCTTTATTC [CACACA_site1547],11.6 ± 0.84
2,TTATAATTAAGATATAATCAATAATAACAAATGAAC [CACACA_negctrl_site1690],9.84 ± 0.014
3,ACATACATACCCCCACGTACGTACCGAAACACCACC [XGTACX_site1982],11.5 ± 0.74
4,TTTTCATTTGAAAGTCGTACAAGTTCGAAAAAAGGA [XGTACX_site6840],11.6 ± 1.2
5,ACTTTGCGTTAAAAGAGTACATAATATTTTTTTTTT [XGTACX_site7533],11.2 ± 0.73
6,AAAAAAAAAAAAAAGAGTACACAGACGTTCAAAGGT [XGTACX_site7566],11.7 ± 0.77
7,TATTTTTACCCATAAAGTACACATAAATATAAAATA [XGTACX_site177],11.5 ± 1
8,AAAAAAATAACAAAGTGTACTTTTATATTTTACATA [XGTACX_site8954],11.3 ± 0.93
9,AAAAATATATAATAAAGTACACATAAATGAATAAAT [XGTACX_site329],11.5 ± 0.81
10,AAAAAATATACATATTGTACATTTTTTATTAACACA [XGTACX_site6415],10.8 ± 0.49
11,GTAATATTATATAGTTGTACTTTTTTTTTATTATAT [XGTACX_site483],11.5 ± 1
12,ATGTTTTATAAAAGGCGTACACATATGCTTAAGTAA [XGTACX_site6232],11.8 ± 0.94
13,CACCCACACCAACACACACACATATATAATATATAT [CACACA_site595],10.3 ± 0.33
14,TTTCGATTATGTTTTTGTACGCAATATATTAATTCT [XGTACX_site3634],11.5 ± 1
15,TTTTAAAGAAAAAAATGTACAAAATTTTTATTTTAA [XGTACX_site1496],10.6 ± 0.35
16,TGGAATAATCCGCGTACACACATATATATATTAAGA [CACACA_site4253],11.6 ± 0.87
17,AATATAGATATAAAAAGTACATTATATATATATATA [XGTACX_site6899],11.3 ± 0.78
18,TTAAAAAAAAAAAGGTGTACTATAATTTAATATCAC [XGTACX_site6316],11.6 ± 1.1
19,TATTTCTGATTATTTTGTACACATTATATATAATGC [XGTACX_site6990],11.2 ± 0.83
20,TACACATACAGACATACACACATACACATATACACA [CACACA_site6918],10.2 ± 0.23
21,TAAAAAAAAAAATGAACATGCAACAATTGTGATGAA [TGCATGCA_site332],9.74 ± 0.32
22,TTTCCTGGTCAAGGGGTTACGGTTACGTCCTCTTGC [CACACA_negctrl_site856],10.7 ± 0.49
23,AGGTCATACATAAAATGTACATATATATAAATATAT [XGTACX_site7147],10.9 ± 0.54

row,Sequence,gcPBM binding intensity (ln)
1,AAAAAAAAAAAAAAAAGTACACAAATAGATTTATAT [XGTACX_site3727],11.6 ± 0.88
2,TTTGATTTTAATGTGTGTACACATTTATTTATATAA [XGTACX_site4806],11.8 ± 1.2
3,GTTTATGTATTATTATGTACGTATCATAATATATAT [XGTACX_site2385],11.5 ± 0.82
4,CCATATGATATATATTGTACATTATATATTATTTCT [XGTACX_site1697],10.7 ± 0.45
5,GATAACAATATGTGTACACATTTATATCTCCACATA [CACACA_site5442],11.7 ± 0.83
6,AAAAAAAAAAAAAAAAGTACATATATTATATATATA [XGTACX_site2983],11.3 ± 0.93
7,AATTATTCTATATATTGTACATGTTTGTTTTTTTTT [XGTACX_site3130],10.9 ± 0.42
8,TACAGATAAATATACATACATATATATATATATATA [XGTACX_negctrl_site182],9.86 ± 0.42
9,ACATATATATAAAGGTGTACACATATATATATATAT [XGTACX_site4779],11.7 ± 0.76
10,TTTTTTTTTTTATGTGCACACAAAAGATGCTTATAT [CACACA_site2347],10.6 ± 0.53
11,AAAAAAAAAAAATGAGCACACATAAATAAAAACAAA [CACACA_site8447],10.2 ± 0.12
12,TTTGATGGTACACGTACACACCTTGCAAATATTTTT [CACACA_site4645],11.8 ± 1
13,TTTATTATTATATTATTTTAATTTTTCTTTAGTACA [GTGCAC_negctrl_site392],10.29 ± 0.099
14,AAAAAAAAAAAAAAAAGTACATATATATATATAATT [XGTACX_site4437],11.5 ± 0.86
15,TAATAAAACATATATACACACATTAGATATACATAT [CACACA_site6897],9.92 ± 0.057
16,TATATATATATATGGGGTACAAATGGTCAGTATTAT [XGTACX_site1223],11.7 ± 0.97
17,ATTTAAAAAATATATTGTACATATTTTATTATGTTT [XGTACX_site2984],11 ± 0.63
18,ATATATATATCTAATTGTACATATTTTATAAATAAG [XGTACX_site4840],11 ± 0.52
19,ATTTTATCTTTAAACTGTACGTATTAATATGTAGAA [XGTACX_site3077],11.7 ± 1.1
20,TAATTATTTTTATATTGTACAATATGTAAATATATA [XGTACX_site592],10.8 ± 0.58
21,TTAATGAAATATTATACACACAAAAAAATAATTTTA [CACACA_site4231],9.915 ± 0.092
22,AAAAAAAAAAAAAAAAAAAAAAAAAAAAATAAAAAA [CACACA_negctrl_site59],11 ± 0.47
23,AGTTTATATTATTAAAGTACATATATATATTCTTAA [XGTACX_site3164],11.1 ± 0.76

row,Sequence,gcPBM binding intensity (ln)
1,TATAATAATAATTATTGTACGATTAGGTTAATTCAT [XGTACX_site1984],11.1 ± 0.7
2,TTAAGAAAAAAAAAAAGTACACACATATAATATATA [XGTACX_site6268],11.6 ± 1
3,ATCATAAAAGTATACACACATACATACATATGTACA [CACACA_site2641],10.8 ± 0.45
4,AGCATAAACAATTTTTGAAAAAATATACACTCATAG [CACACA_negctrl_site890],9.935 ± 0.007
5,GTATGTATATATGTATGTACTTATGTATCATTATTA [XGTACX_site2438],11.2 ± 0.83
6,ATCTCTTAAATTTTACGTACTTATTTTATCTTCTTA [XGTACX_site8877],11.2 ± 0.67
7,TACAAAAAATTATGGAGTACATATATAATATACAAT [XGTACX_site1004],11.5 ± 0.88
8,AAAAGAAAAAAAAGTACACACATGTATATTAAGCGT [CACACA_site5402],11.5 ± 0.83
9,TTTTTATAAAAATTATTAAAAAAATTATTTATAGCT [CACACA_negctrl_site265],9.54 ± 0.12
10,CCCCCCCACGAACACACACACATACATACCACATAT [CACACA_site7149],12 ± 1
11,TTTATTTTATTTTCATGTACAAAAGGGGAATAATAA [XGTACX_site2704],10.9 ± 0.71
12,AAAAAAAAATTGTGTACACATAATTATATCATATGT [CACACA_site4500],11.7 ± 0.89
13,TAAAATAAAAAAGTAGTACACACTTCACGATATTTT [CACACA_site3896],11.6 ± 0.91
14,AATAAAAAAAATAGCATACACACATATATACATATA [CACACA_site659],9.75 ± 0.028
15,ATAGCACATTTTTAAGCACACGTTTATTATATATAT [CACACA_site6084],10.3 ± 0.24
16,AATTAATGGGTACATACACACATATATACATACATA [CACACA_site742],11.4 ± 1
17,TATATATTATATATATGTACATAATTCCATGTTTAG [XGTACX_site3943],11.2 ± 0.81
18,GTATGTATATTTATCTGTACATATTTATGTATTCTT [XGTACX_site2112],11.2 ± 0.64
19,AAAAAAAAAAGAAAAAGTACATACATACATATATAT [XGTACX_site6405],11.3 ± 0.83
20,ATATGACGTAGTGGTGTACACACATGGTACCTTTAT [CACACA_site8436],11.9 ± 1.1
